Screens deposited in PubChem BioAssay by C. David Weaver Laboratory, Vanderbilt University.
GIRK2 act – GIRK2 channel activation; HEK293-GIRK2 thallium flux, Thallos fluorescence, MPD; hit rate 0.05% among 63,000; calls only for hits at 25 µM; call rule not given here
Numbers without * were called inactive; i = inactive; + = active, no number. This excerpt belongs to a sample that is enriched for hits.

SMILES	GIRK2 act
COCc1nnc(NC(=O)COc2ccc(C(C)(C)C)cc2)s1	i
COc1ccc(C(O)=C2C(=O)C(=O)N(c3cc(C)on3)C2c2cccs2)cc1 (stereo unspecified)	i
CC1C(=O)N2CCCc3cc(NC(=O)C(=O)NCC4(O)CCOc5ccccc54)cc1c32 (stereo unspecified)	i
COCCCNC(=O)CSc1nc(-c2ccc(OC)c(OC)c2)[nH]c1-c1ccc(F)cc1	i
Cc1ccc(-c2nc(Cn3nnc(-c4nc(-c5ccc(Br)cc5)no4)c3C)c(C)o2)cc1	i
O=C(CN1CCN(Cc2nc(-c3ccco3)cs2)CC1)NCCc1ccccc1	i
CCOCCn1c(=O)c2c(nc3n2CCN3c2cc(Cl)ccc2OC)n(C)c1=O	i
CCOC(=O)N1CCC(NC(=O)Cn2ccc3ccccc32)CC1	i
CS(=O)(=O)c1ccc2nc(N(Cc3ccco3)C(=O)C3CCCCC3)sc2c1	+
Cc1ccccc1-n1nnc(C(=O)NCc2ccc(Br)cc2)c1-c1ccncc1	i
COc1coc(C(=O)Nc2ccc(C)c(Cl)c2)cc1=O	i
CCOc1cccc(CNC(=O)C2CCCN(c3nc4c(-c5ccccc5)csc4c(=O)[nH]3)C2)c1 (stereo unspecified)	i
O=C(NCC(c1cccs1)N1CCOCC1)C(=O)Nc1ccccc1F (stereo unspecified)	+
O=C(Cn1ccc2ccccc21)Nc1cc(N2CCN(Cc3ccccc3)CC2)ncn1	i
NC(=O)c1ccc(NC(=O)CCCSc2ccc(NC(=O)c3ccco3)nn2)cc1	i
O=C(NCC(c1cccs1)N1CCOCC1)C(=O)Nc1ccc2c(c1)OCCO2 (stereo unspecified)	i
COc1nc2ccccc2nc1N1CCN(c2ccccc2)CC1	i
O=C(Nc1cccc(Cl)c1F)c1nnn(-c2ccccc2)c1-c1ccccn1	+
COc1ccc(OCc2noc(CNS(=O)(=O)c3c(C)noc3C)n2)cc1	i
Cc1cccc2sc(OC3CN(C(=O)c4cnn(-c5ccccc5)n4)C3)nc12	i
COC(=O)Cn1c(=O)c2c(nc3n(-c4ccccc4C)c(-c4ccccc4)cn23)n(C)c1=O	i
O=C1CCC(C(=O)N2CCN(c3cc(Nc4ccccn4)ncn3)CC2)N1 (stereo unspecified)	i
COC(=O)c1c(C)cc(O)c(C)c1OC1C(=O)C(C)=C(O)C(O)C1(C)OC (stereo unspecified)	i
COc1ccc2c(c1)c(CC(=O)NC[C@H](C)c1ccccc1)c(C)n2C(=O)c1ccc(Cl)cc1	i
Cc1noc(C)c1S(=O)(=O)NCCn1ncccc1=O	i
CCN(CC)c1ccc(-c2noc(CN3CCSCC3)n2)cn1	i
Cc1nc(-c2ccc(F)cc2)sc1-c1cc(C(=O)N(C)Cc2ccccc2)n[nH]1	i
COc1cc(NC(=O)Cn2c(=O)c(CNc3ccccc3)cc3ccc(OC)cc32)cc(OC)c1	i
